{"source": "PubChem BioAssay AID686979", "about": "(National Center for Advancing Translational Sciences (NCATS), 2013)", "note": "The whole screen tested about 420,000 compounds, of which about 50,000 (12%) were called active. Inconclusive results (about 26%) are left out. Calls follow the shape of the dose curve; as a rule, active = well fitted inhibition curve with a large enough effect; inconclusive = small, poorly fitted or top-dose-only effect; inactive = flat fitted curve, though single readings scatter. For the sample, actives were picked, then their nearest neighbours and some compounds at random. % is scaled to controls: 0 for no effect and ±100 for the full control effect; potency is read from the fitted curve at half-maximal effect.", "data": [{"experiment": "qHTS for Inhibitors of human tyrosyl-DNA phosphodiesterase 1 (TDP1): qHTS in cells in presence of CPT; also: nearly all actives have a fitted effect of over 55% in size", "details": "chicken DT40 Tdp1-/-;hTDP1 cells + 20 nM CPT, ATP luminescence, 48 h; series mostly up to 46.2 µM; activity change, negative = growth inhibition: at the top concentration", "summary_of_the_method": "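Cell growth measured by CellTiter-Glo luminescence after a minimum 48 h, 37 C compound exposure with 20 nM CPT in Tdp1-knockout DT40 cells stably expressing hTDP1, seeded 400/well; qHTS titration format.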", "values": [{"smiles": "Cc1csc2nc(COC(=O)c3cccc(N(C)C)c3)cc(=O)n12", "activity change, negative = growth inhibition": "-24.8% (inactive)"}, {"smiles": "COc1ccc(C/C(C)=N/NC(=O)c2ccncc2)cc1", "activity change, negative = growth inhibition": "5.91% (inactive)"}, {"smiles": "CCOc1cc(NC(=S)NCCCOC)c(OCC)cc1NC(=O)c1ccco1", "activity change, negative = growth inhibition": "-14.1% (inactive)"}, {"smiles": "Cc1ccccc1-n1c(SCC(=O)Nc2cccc3ccccc23)nc(O)cc1=O", "activity change, negative = growth inhibition": "-1.44% (inactive)"}, {"smiles": "Cc1ccccc1-c1nc(C#N)c(NCc2ccco2)o1", "activity change, negative = growth inhibition": "25.6% (inactive)"}, {"smiles": "Cc1cc(C)cc(NC(=O)CSc2nc(=O)n(CCN3CCOCC3)c3c2CCC3)c1", "activity change, negative = growth inhibition": "17.9% (inactive)"}, {"smiles": "CCN(CC)CCN1C(=O)C2C(C(=O)Nc3ccc(Br)cc3)C3C=CC2(O3)C1C(=O)NC1CCCCC1", "note": "(centres undefined)", "activity change, negative = growth inhibition": "3.58% (inactive)"}, {"smiles": "CC1=C(C(=O)OCc2ccccc2)C(c2ccco2)n2ncnc2N1", "note": "(centres undefined)", "Potency": "23.1 µM (active)"}, {"smiles": "CCN1CCN(CCNC(=O)c2ccc3c(c2)NC(=O)/C(=C\\c2cccc(Cl)c2)S3)CC1", "Potency": "23.1 µM (active)"}, {"smiles": "COc1cc(=O)n2c(c1C(=O)N(C)Cc1nonc1C)CCN(C(=O)c1ccc(C)cc1C)CC2", "activity change, negative = growth inhibition": "14.1% (inactive)"}, {"smiles": "COC(=O)c1ccc(-c2c(-c3ccccc3)ncc3cc(OC)c(OC)cc23)cc1", "Potency": "20.6 µM (active)"}, {"smiles": "Cc1ccc(C)c(C(C)NC(=O)C2CCCO2)c1", "note": "(centres undefined)", "activity change, negative = growth inhibition": "-22.5% (inactive)"}, {"smiles": "C=CCNC(=O)c1ccc2c3n(nc2c1)-c1ccc(C)cc1CO3", "Potency": "20.6 µM (active)"}, {"smiles": "COc1ccc(N=C2C=CC(=O)O2)cc1", "Potency": "5.17 µM (active)"}, {"smiles": "O=C(NC1CCN(S(=O)(=O)c2ccc(F)cc2)CC1)c1ccccc1", "activity change, negative = growth inhibition": "22.4% (inactive)"}, {"smiles": "Cc1cccc(CSc2nnc(NC(=O)CSc3nnc(C)s3)s2)c1", "activity change, negative = growth inhibition": "-20.9% (inactive)"}, {"smiles": "O=C(NCCCNC(=O)NC1CCCCC1)NC1CCCCC1", "activity change, negative = growth inhibition": "-19.5% (inactive)"}, {"smiles": "CSc1ncc(C(=O)NCc2ccccc2Cl)c(C(F)(F)F)n1", "activity change, negative = growth inhibition": "-20.8% (inactive)"}, {"smiles": "CC/C(=N\\NC(=O)c1c(C)nc2ccccn12)c1ccc(Cl)cc1", "activity change, negative = growth inhibition": "-18.7% (inactive)"}, {"smiles": "CN(C)c1ccc(C(CNS(=O)(=O)c2cc(F)ccc2F)N2CCOCC2)cc1", "note": "(centres undefined)", "activity change, negative = growth inhibition": "-9.33% (inactive)"}, {"smiles": "C=CCC[C@H](Cc1ccc(F)cc1)C(=O)OC[C@H](C)NC(=O)[C@H](CC=C)CC(=O)N(CCO)Cc1ccccc1", "Potency": "14.6 µM (active)"}, {"smiles": "COc1ccc(S(=O)(=O)NCC(c2ccc(N(C)C)cc2)N2CCc3ccccc32)cc1OC", "note": "(centres undefined)", "activity change, negative = growth inhibition": "-11.8% (inactive)"}, {"smiles": "Cc1csc(/N=C/N(C)C)c1C#N", "activity change, negative = growth inhibition": "8.34% (inactive)"}, {"smiles": "COc1ccc(NC(=O)C(=O)NCC(=O)Nc2cccc(C(F)(F)F)c2)cc1", "activity change, negative = growth inhibition": "15.1% (inactive)"}, {"smiles": "CCCCc1ccc(S(N)(=O)=O)cc1", "activity change, negative = growth inhibition": "0.496% (inactive)"}, {"smiles": "COCCn1c(SCc2nc3cc(OC)c(OC)cc3c(=O)[nH]2)nnc1-c1ccncc1", "activity change, negative = growth inhibition": "-23.8% (inactive)"}, {"smiles": "Cc1ccc(S(=O)(=O)Nc2nc3ccccc3s2)cc1[N+](=O)[O-]", "activity change, negative = growth inhibition": "5.53% (inactive)"}, {"smiles": "COc1ccc(C(=O)NC2CCN(C(=S)NCCc3ccccc3)CC2)cc1", "activity change, negative = growth inhibition": "-9.89% (inactive)"}, {"smiles": "COc1ccc(C(=O)NNC(=S)NC(=O)c2ccccc2)cc1", "Potency": "9.2 µM (active)"}, {"smiles": "COc1ccccc1C(=O)N/C(=C/c1ccco1)C(=O)Nc1ccc(C(=O)O)cc1", "activity change, negative = growth inhibition": "9.19% (inactive)"}, {"smiles": "COc1ccccc1NC1=NC2(CCCC2)N=C(N)N1", "activity change, negative = growth inhibition": "-12.7% (inactive)"}, {"smiles": "CCCC(=O)N1CCN(c2nc3c(OC)ccc(C)c3s2)CC1", "activity change, negative = growth inhibition": "-28.7% (inactive)"}, {"smiles": "Cc1cc(NC(=O)COc2ccccc2C#N)no1", "activity change, negative = growth inhibition": "-26.9% (inactive)"}, {"smiles": "O=S(=O)(/C=C/c1ccccc1)N1CCNCC1", "activity change, negative = growth inhibition": "-4.52% (inactive)"}, {"smiles": "CCOC(=O)C(=CNNc1ccsc1C(=O)OC)C(=O)OCC", "Potency": "18.4 µM (active)"}, {"smiles": "Cc1c(Cl)cccc1NC(=O)[C@@]1(CC(=O)O)CC(/C=C/c2ccccc2)=NO1", "activity change, negative = growth inhibition": "3.33% (inactive)"}, {"smiles": "COc1ccc(/C=C(/CC(=O)Nc2ccc(C)cc2)c2nc3ccccc3s2)cc1", "activity change, negative = growth inhibition": "12.5% (inactive)"}, {"smiles": "CSc1nc(Nc2ccc(F)cc2)cc(-c2ccccc2)n1", "Potency": "14.6 µM (active)"}, {"smiles": "O=C(OC1CC2CC1[C@H]1CCCCN1C2=O)N1CCOCC1", "note": "(some centres undefined)", "activity change, negative = growth inhibition": "10.6% (inactive)"}, {"smiles": "O=C(Cn1nnc2ccccc2c1=O)Nc1cc(C(F)(F)F)ccc1N1CCOCC1", "activity change, negative = growth inhibition": "-19.8% (inactive)"}, {"smiles": "CCOC(=O)CNC(=O)/C(=C\\c1ccc(F)cc1)NC(=O)c1ccccc1", "activity change, negative = growth inhibition": "-0.888% (inactive)"}, {"smiles": "COc1c(C)cccc1C(=O)Nc1cc(Cl)ccc1N1CCOCC1", "activity change, negative = growth inhibition": "-11.3% (inactive)"}, {"smiles": "COc1cc(/C=C/C(=O)Nc2ccc(OC)c(S(=O)(=O)N3CCOCC3)c2)ccc1OCC#N", "activity change, negative = growth inhibition": "-29% (inactive)"}, {"smiles": "O=C(Nc1ccccc1F)c1ccc(Cn2cc(Br)cn2)cc1", "activity change, negative = growth inhibition": "-29.2% (inactive)"}, {"smiles": "COc1ccc(-c2cc(NC(C)=O)c3ncc(-c4cc(OC)c(OC)c(OC)c4)n3c2)cn1", "Potency": "2.59 µM (active)"}, {"smiles": "Cc1ccc(OC(=O)CSc2nnc(-c3cccs3)o2)cc1", "activity change, negative = growth inhibition": "1.42% (inactive)"}, {"smiles": "O=C1CCC(C(=O)N2CCCCO2)CN1Cc1cccc(C(F)(F)F)c1", "note": "(centres undefined)", "activity change, negative = growth inhibition": "-1.38% (inactive)"}, {"smiles": "Cc1ccc(C(=O)O)c(NC=O)c1OCc1ccccc1", "activity change, negative = growth inhibition": "20.1% (inactive)"}, {"smiles": "CC(C)(C)NC(=O)C(CCc1ccccc1)n1c(=O)c(-c2ccccc2)nc2ccccc21", "note": "(centres undefined)", "Potency": "5.17 µM (active)"}, {"smiles": "COCCn1c(=S)[nH]c2cc(C(=O)NCCc3ccc(OC)c(OC)c3)ccc2c1=O", "activity change, negative = growth inhibition": "-21.7% (inactive)"}, {"smiles": "CCC(CO)Oc1cc(NC(=O)c2cccc(F)c2)c2ncn(C(C)C)c2c1", "note": "(centres undefined)", "activity change, negative = growth inhibition": "-26.9% (inactive)"}, {"smiles": "CCn1c(=O)cc(O)c2ccccc21", "activity change, negative = growth inhibition": "2.66% (inactive)"}, {"smiles": "Cc1nn(Cc2ccccc2)c(C)c1C(=O)NCCN1C(=O)S/C(=C\\c2ccc(F)cc2)C1=O", "Potency": "16.4 µM (active)"}, {"smiles": "O=C(C1CCCN(S(=O)(=O)c2cccc3nonc23)C1)N1CCN(c2ccccc2F)CC1", "note": "(centres undefined)", "Potency": "18.4 µM (active)"}, {"smiles": "C/C(N)=C(/C#N)C(=O)COC(=O)CNS(=O)(=O)c1ccc(C)cc1", "activity change, negative = growth inhibition": "7.08% (inactive)"}, {"smiles": "COc1ccc2oc(C(=O)NCc3ccco3)c(C)c2c1", "activity change, negative = growth inhibition": "-28.7% (inactive)"}, {"smiles": "O=C(COC(=O)/C=C/c1cccc(Cl)c1)NCc1cccs1", "activity change, negative = growth inhibition": "1.25% (inactive)"}, {"smiles": "CC(C)(C)S(=O)(=O)N1Cc2cc(CO)cc(CCO)c2[C@H]1CCO", "activity change, negative = growth inhibition": "-2.54% (inactive)"}, {"smiles": "Cc1cc(C)nc(SCC(=O)c2ccc(Cl)cc2)n1", "activity change, negative = growth inhibition": "-14.4% (inactive)"}, {"smiles": "Clc1ccc(-c2nnc(-c3ccccc3)nc2N2CCSCC2)cc1", "Potency": "16.4 µM (active)"}, {"smiles": "O=C(COc1ccccc1F)NC1CC1", "activity change, negative = growth inhibition": "-4.51% (inactive)"}, {"smiles": "CCCN(CCC)CCNC(=O)c1ccc2c(c1)NC(=O)C(CS(=O)(=O)Cc1cccc(Br)c1)N2", "note": "(centres undefined)", "activity change, negative = growth inhibition": "-21.3% (inactive)"}, {"smiles": "COc1ccc(CNC(=O)CN2C(=O)c3ccccc3S2(=O)=O)cc1", "activity change, negative = growth inhibition": "-0.378% (inactive)"}, {"smiles": "O=c1c2cc([N+](=O)[O-])ccc2nc2n1CCC2", "activity change, negative = growth inhibition": "5.4% (inactive)"}]}]}
